PubChem BioAssay
The source made the active and inactive calls. Unless noted, the rule behind the calls is not given here.

How the values were obtained:
[1] = test system: Wnt5a (protein binding on small-molecule microarray); test: small molecules binding Wnt5a protein – biophysical, small-molecule microarray, 635/667 nm fluorescence, primary screen (AID 1142); settings: 635 nm fluorescence, higher = more signal;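 note: fluorescence read at 667 nm with signal to noise per printed feature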
[2] = ATP-based viability of Huh7 replicon cells – cell-based, CellTiter-Glo luminescence, basal, 48 h, cytotoxicity control for HCV replication inhibitor project, primary screen (AID 1143); settings: higher = more signal, called active from +8 up or from −8 down;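 note: Huh7 hepatoma cells carrying a hepatitis C replication reporter with no stimulus; test concentration not given here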
[3] = Pseudomonas biofilm growth suppression – PAO1 strain, BacTiter-Glo luminescence, LB-PBS, primary screen (AID 1144); settings: P. aeruginosa PAO1 biofilm, 12 h, higher = more signal
[4] = basal CRE-LacZ reporter activity in PC12 – cell-based, unstimulated, primary screen (AID 1145); settings: no forskolin, luminescence, 4.5 h, higher = more signal, called active from +8 up or from −8 down
[5] = forskolin-driven CRE-LacZ activity in PC12 – cell-based, CRE-LacZ reporter, forskolin-stimulated, primary screen (AID 1146); settings: luminescence, 4.5 h, higher = more signal, called active from +8 up or from −8 down;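 note: PC12 cells with 6xCRE LacZ reporter stimulated by forskolin 10 µM; beta-galactosidase reporter signal reflecting CREB driven transcription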
[6] = target: Streptavidin (Streptomyces avidinii) (UniProt P22629); test: compounds binding control protein streptavidin – biophysical, small-molecule microarray, 635/667 nm fluorescence, artefact control for SMM compound annotation, primary screen (AID 1147); settings: higher = more signal;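 note: signal reflects streptavidin binding to arrayed compounds as a control protein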
Sequence of Streptavidin (Streptomyces avidinii) (P22629 whole entry, looked up): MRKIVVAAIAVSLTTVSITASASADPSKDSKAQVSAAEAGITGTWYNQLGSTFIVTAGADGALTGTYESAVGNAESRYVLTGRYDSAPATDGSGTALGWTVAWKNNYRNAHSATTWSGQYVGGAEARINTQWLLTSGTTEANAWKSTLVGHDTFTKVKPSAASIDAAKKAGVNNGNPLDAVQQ

[7] = probe aInhba binding on compound microarray – biochemical, small-molecule microarray, 635/667 nm fluorescence, primary screen (AID 1148); settings: higher = more signal;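 note: score merges 667nm spot fluorescence with signal-to-noise for antibody binding to printed compounds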
Torsin-1A (Homo sapiens) [8] = target: Torsin-1A (Homo sapiens) (UniProt O14656); test: TOR1A wild-type binding on microarray – cell lysate, small-molecule microarray, lysate, 635/667 nm, primary screen (AID 1149); settings: COS7 hTOR1A-WT lysate, 635 nm fluorescence, higher = more signal
Sequence of Torsin-1A (Homo sapiens) (O14656 whole entry, looked up): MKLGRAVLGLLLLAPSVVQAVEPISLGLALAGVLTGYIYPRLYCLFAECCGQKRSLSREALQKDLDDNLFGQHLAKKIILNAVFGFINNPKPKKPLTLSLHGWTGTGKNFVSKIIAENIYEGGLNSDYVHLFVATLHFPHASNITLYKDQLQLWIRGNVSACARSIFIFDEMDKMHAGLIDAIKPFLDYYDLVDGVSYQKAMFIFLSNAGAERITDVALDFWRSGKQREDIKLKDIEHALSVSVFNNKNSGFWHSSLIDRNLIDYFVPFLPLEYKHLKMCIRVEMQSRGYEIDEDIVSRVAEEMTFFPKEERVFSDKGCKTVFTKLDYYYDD

Torsin-1A (Homo sapiens) [9] = target: Torsin-1A (Homo sapiens) (UniProt O14656); test: torsin A mutant lysate binding on microarrays – cell lysate, small-molecule microarray, COS7 lysate, 635/667 nm fluorescence, primary screen (AID 1150); settings: COS7 hTOR1A mutant lysate, 635 nm fluorescence, higher = more signal;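 note: score pools 667 nm emission and signal to noise measuring lysate protein binding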
[10] = test system: Sonic hedgehog protein (Shh); test: Sonic hedgehog microarray binding compounds – biochemical, small-molecule microarray, 635/667 nm fluorescence, primary screen (AID 1151); settings: 635 nm fluorescence, higher = more signal;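 note: Shh protein binding to compounds spotted on small-molecule microarray slides; score combines spot fluorescence intensity with signal-to-noise across triplicate slides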
[11] = optical density shifts of acrAB sulA E. coli – strain DRC41, OD650, 48 h, E. coli filamentation inducer project, primary screen (AID 1152); settings: higher = more signal, called active from +8 up or from −8 down;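 note: E. coli MC1000 strain DRC41 lacking acrAB efflux pump and sulA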
[12] = probe aLefty1 binding on compound microarray – biochemical, small-molecule microarray, 635/667 nm fluorescence, primary screen (AID 1153); settings: higher = more signal;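 note: score merges spot fluorescence with signal-to-noise ratio from the scanned slide images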
[13] = plasmodial surface anion channel blockers, osmotic lysis – cell-based, P. falciparum Indochina, OD700, 1 h, primary screen (AID 1154); settings: P. falciparum Indochina infected RBC osmotic lysis, higher = more signal, called active from +8 up or from −8 down
[14] = plasmodial surface anion channel blockers, osmotic lysis – cell-based, P. falciparum Indochina, OD700, 2 h, primary screen (AID 1155);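 note: lysis reports solute entry through the parasite surface anion channel PSAC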; settings: P. falciparum Indochina infected erythrocytes, higher = more signal, called active from +8 up or from −8 down
[15] = changes in parasitized red cell lysis, either direction – P. falciparum Indochina, OD700, 3 h, PSAC antagonist project, primary screen (AID 1156); settings: P. falciparum-infected erythrocytes, osmotic lysis, higher = more signal, called active from +8 up or from −8 down
[16] = plasmodial surface anion channel blockers, osmotic lysis – cell-based, P. falciparum Indochina, OD700, 18 h, primary screen (AID 1157); settings: P. falciparum Indochina infected erythrocytes, osmotic lysis OD700, 18 h; higher = more signal, called active from +8 up or from −8 down
[17] = S6 kinase pathway phospho-S6 level changes – cell-based, A549, cytoblot, luminescence, serum-stimulated, primary screen (AID 1158); settings: 5 h, higher = more signal;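 note: serum-stimulated A549 lung adenocarcinoma cells; signal is phosphorylated S6 detected by cytoblot immunostaining with HRP secondary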
[18] = target: NADPH oxidase 2 (Homo sapiens) (UniProt P04839); test: compounds shifting NOX2 Amplex Red fluorescence – cell-based, HEK293-NOX2, PMA-stimulated, NOX inhibitor project, primary screen (AID 1159); settings: 45 min, higher = more signal, called active from +8 up or from −8 down; note: test concentration not given here
Sequence of NADPH oxidase 2 (Homo sapiens) (P04839 whole entry, looked up): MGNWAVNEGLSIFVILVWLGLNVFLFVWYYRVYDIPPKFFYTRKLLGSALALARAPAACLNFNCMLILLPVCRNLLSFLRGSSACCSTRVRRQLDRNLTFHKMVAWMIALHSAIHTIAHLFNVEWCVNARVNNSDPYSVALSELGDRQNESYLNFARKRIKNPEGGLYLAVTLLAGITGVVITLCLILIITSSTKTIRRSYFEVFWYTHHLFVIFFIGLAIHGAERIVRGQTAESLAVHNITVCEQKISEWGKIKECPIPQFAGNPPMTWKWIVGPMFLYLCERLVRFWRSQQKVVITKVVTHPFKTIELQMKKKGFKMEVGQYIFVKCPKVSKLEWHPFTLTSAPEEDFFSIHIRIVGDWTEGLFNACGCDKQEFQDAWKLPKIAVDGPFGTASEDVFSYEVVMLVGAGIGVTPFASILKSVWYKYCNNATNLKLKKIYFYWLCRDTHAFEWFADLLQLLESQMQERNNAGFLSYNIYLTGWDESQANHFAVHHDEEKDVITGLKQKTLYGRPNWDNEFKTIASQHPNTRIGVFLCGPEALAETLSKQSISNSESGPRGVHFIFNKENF

[19] = target: NADPH oxidase 4 (Homo sapiens) (UniProt Q9NPH5); test: compounds shifting NOX4 Amplex Red fluorescence – cell-based, HEK293-NOX4, tetracycline-induced, NOX inhibitor project, primary screen (AID 1160); settings: HEK293-NOX4, Amplex Red H2O2 fluorescence, 45 min; higher = more signal, called active from +8 up or from −8 down
Sequence of NADPH oxidase 4 (Homo sapiens) (Q9NPH5 whole entry, looked up): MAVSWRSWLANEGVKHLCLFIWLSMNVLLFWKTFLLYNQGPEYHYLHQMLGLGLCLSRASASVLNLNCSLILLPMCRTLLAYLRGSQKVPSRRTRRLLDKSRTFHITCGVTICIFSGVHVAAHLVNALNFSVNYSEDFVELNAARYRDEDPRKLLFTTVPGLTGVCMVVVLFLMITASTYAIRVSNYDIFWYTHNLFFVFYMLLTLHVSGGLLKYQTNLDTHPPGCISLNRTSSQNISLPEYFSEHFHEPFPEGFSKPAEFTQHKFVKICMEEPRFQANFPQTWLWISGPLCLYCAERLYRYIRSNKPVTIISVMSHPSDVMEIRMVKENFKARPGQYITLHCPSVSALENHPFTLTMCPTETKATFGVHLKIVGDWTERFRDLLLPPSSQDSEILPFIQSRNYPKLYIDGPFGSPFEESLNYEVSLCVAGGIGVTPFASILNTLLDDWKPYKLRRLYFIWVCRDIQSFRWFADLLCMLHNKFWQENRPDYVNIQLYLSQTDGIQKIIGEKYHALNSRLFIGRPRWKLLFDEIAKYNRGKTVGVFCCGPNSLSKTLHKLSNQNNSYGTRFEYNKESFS

[20] = target: NADPH oxidase 5 (Homo sapiens) (UniProt Q96PH1); test: compounds shifting NOX5 Amplex Red fluorescence – cell-based, HEK293-NOX5, NOX inhibitor project, primary screen (AID 1161); settings: HEK293-NOX5, ionomycin, 45 min, higher = more signal
Sequence of NADPH oxidase 5 (Homo sapiens) (Q96PH1 whole entry, looked up): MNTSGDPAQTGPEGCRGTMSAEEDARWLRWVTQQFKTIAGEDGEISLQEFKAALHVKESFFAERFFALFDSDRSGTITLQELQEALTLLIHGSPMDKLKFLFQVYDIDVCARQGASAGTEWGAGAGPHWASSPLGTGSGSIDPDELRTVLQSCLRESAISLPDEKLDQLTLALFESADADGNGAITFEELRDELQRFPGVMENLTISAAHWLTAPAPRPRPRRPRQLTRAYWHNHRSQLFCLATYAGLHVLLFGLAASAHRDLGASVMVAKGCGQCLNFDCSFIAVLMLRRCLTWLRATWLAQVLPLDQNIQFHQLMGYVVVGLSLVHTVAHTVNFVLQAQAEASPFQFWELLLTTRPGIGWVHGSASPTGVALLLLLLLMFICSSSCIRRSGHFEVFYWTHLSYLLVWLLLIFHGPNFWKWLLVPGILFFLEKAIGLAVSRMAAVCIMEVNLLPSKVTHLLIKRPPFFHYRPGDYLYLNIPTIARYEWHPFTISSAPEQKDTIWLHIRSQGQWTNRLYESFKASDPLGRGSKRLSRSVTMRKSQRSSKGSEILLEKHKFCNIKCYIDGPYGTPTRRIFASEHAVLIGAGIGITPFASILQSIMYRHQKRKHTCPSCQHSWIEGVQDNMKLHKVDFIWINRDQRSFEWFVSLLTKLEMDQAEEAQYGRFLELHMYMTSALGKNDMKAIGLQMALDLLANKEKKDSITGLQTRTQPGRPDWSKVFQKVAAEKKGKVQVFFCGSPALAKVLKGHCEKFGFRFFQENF

Row | SMILES | composite z-score [1] | z-score [2] | z-score [3] | z-score [4] | z-score [5] | composite z-score [6] | composite z-score [7] | composite z-score (Torsin-1A (Homo sapiens) [8]) | composite z-score (Torsin-1A (Homo sapiens) [9]) | composite z-score [10] | z-score [11] | composite z-score [12] | z-score [13] | z-score [14] | z-score [15] | z-score [16] | z-score [17] | z-score [18] | z-score [19] | z-score [20]
1 | O=C1OCCC=C[C@H]2OC34C=CCN(c5ccc(Cl)cc5)C(=O)[C@H]3N(CCCO)C(=O)[C@@H]4C12 (stereo not given in full) | -0.047 | -2.24 (inactive) | -0.925 (inactive) | -0.35 (inactive) | -0.336 (inactive) | -0.414 | -0.227 | -0.531 | -1.56 | 0.0088 | 0.565 (inactive) | -0.221 | 0.991 (inactive) | -0.131 (inactive) | 0.319 (inactive) | -0.652 (inactive) | 1.61 | 0.736 (inactive) | -0.818 (inactive) | 0.215
2 | O=C(CS)NCCCCCNC(=O)[C@H]1C[C@H]2C(=O)NCC(=O)N2[C@H]1c1cccc(OCCO)c1 | -0.341 | -0.466 (inactive) | -0.218 (inactive) | -1.48 (inactive) | 0.0277 (inactive) | -1.05 | -0.217 | -0.181 | -0.0418 | 0.27 | 1.43 (inactive) | -0.142 | 0.0198 (inactive) | -0.851 (inactive) | -4 (inactive) | -2.1 (inactive) | -0.61 | 0.448 (inactive) | 1.08 (inactive) | 0.664
3 | O=C1NC(=O)C2C1C=CC(C(O)c1ccc(I)cc1)N2Nc1ccccn1 (stereo not given) | -0.0488 | 0.886 (inactive) | -0.833 (inactive) | 0.636 (inactive) | 0.0542 (inactive) | 0.242 | -0.0216 | 0.282 | 0.239 | -0.0484 | -1.29 (inactive) | 0.0701 | 1.41 (inactive) | 0.698 (inactive) | 0.0388 (inactive) | 0.729 (inactive) | -0.779 | -1.16 (inactive) | -2.82 (inactive) | -2.2
4 | [N-]=[N+]=Nc1ccccc1C[C@@]1(C(=O)N2CCCCC2)N=C(c2ccc(OCCCO)cc2)O[C@@H]1c1ccccc1 | 0.46 | -5.13 (inactive) | -0.682 (inactive) | 2.11 (inactive) | -0.0605 (inactive) | 1.23 | 0.298 | 0.417 | 0.36 | 0.131 | 2.42 (inactive) | 0.0227 | 26.6 (active) | 18.4 (active) | 2.78 (inactive) | 2.31 (inactive) | 0.159 | -0.0547 (inactive) | 0.951 (inactive) | -1.31
5 | C=CCNC(=O)[C@H]1[C@@H]2C(=O)O[C@@H](c3ccccc3)[C@@H](c3ccccc3)N2[C@@H](c2ccc(OCCO)cc2)[C@]12C(=O)Nc1ccc(C#CCC(C(=O)OC)C(=O)OC)cc12 | 0.256 | -1.19 (inactive) | 0.626 (inactive) | -0.728 (inactive) | 0.323 (inactive) | 1.17 | 0.0816 | 0.332 | 0.862 | 0.984 | -0.283 (inactive) | 0.128 | 3.01 (inactive) | 0.664 (inactive) | -0.291 (inactive) | 0.117 (inactive) | -0.602 | 1.48 (inactive) | 1.21 (inactive) | 0.45
6 | CC(=O)Nc1cc(Br)ccc1C(=O)NCc1ccccc1 | -0.0375 | -0.798 (inactive) | 0.0338 (inactive) | -0.348 (inactive) | -1.14 (inactive) | 0.725 | -0.0963 | -0.0164 | -0.0323 | -0.24 | -0.813 (inactive) | -0.0929 | 3.88 (inactive) | 0.423 (inactive) | 0.0319 (inactive) | 0.229 (inactive) | -0.283 | -0.714 (inactive) | -0.427 (inactive) | -0.393
7 | O=C1OCC=C[C@H]2OC34C=CCN(CCN5CCOCC5)C(=O)[C@H]3N(CCO)C(=O)[C@@H]4[C@@H]12 (stereo not given in full) | -0.38 | -0.117 (inactive) | 1.82 (inactive) | 0.459 (inactive) | 0.168 (inactive) | -0.175 | -0.359 | -0.618 | -0.61 | 1.93 | -0.738 (inactive) | -0.279 | 0.418 (inactive) | 0.009 (inactive) | -0.392 (inactive) | 0.33 (inactive) | -0.822 | 1.4 (inactive) | 0.628 (inactive) | 1.72
8 | O=C(CS)NCCCCCNC(=O)[C@H]1C[C@H]2C(=O)NCC(=O)N2[C@H]1c1ccc(O)cc1 | -0.55 | -0.173 (inactive) | -0.196 (inactive) | -1.49 (inactive) | -0.684 (inactive) | -1.11 | -0.264 | -0.518 | 0.113 | 0.0174 | 1.43 (inactive) | -0.479 | 0.279 (inactive) | -0.723 (inactive) | -0.813 (inactive) | -2.32 (inactive) | -0.0935 | -0.297 (inactive) | 0.243 (inactive) | 1.16
9 | OB1C=CCC(CCc2ccccc2)O1 (stereo not given) | -0.248 | -2.16 (inactive) | -1.35 (inactive) | 0.672 (inactive) | -1.28 (inactive) | -0.492 | -0.385 | -0.459 | -0.643 | 0.192 | 3.28 (inactive) | -0.0651 | -0.263 (inactive) | -0.649 (inactive) | -1.32 (inactive) | -2.19 (inactive) | 0.946 | -1.05 (inactive) | 0.69 (inactive) | 1.22
